# Measurements reported in PubChem BioAssay (NCATS).
# Records with an inconclusive call do not appear. Activity calls are given as the source filed them. Unless noted, the call rests on the fitted dose curve; in most records, active means well fitted curve in the direction sought with a large enough effect; inconclusive means small, poorly fitted or top-dose-only effect, or another doubt; inactive means no such curve, though single readings can be large; an effect the other way counts as inactive or inconclusive.
# What was measured:
# [1] = target: Lysosomal acid glucosylceramidase (Homo sapiens) (UniProt P04062); assay: Glucocerebrosidase-p2 (AID 348; in the data active means potency below about 10 µM; further: potency means the concentration at half of the fitted maximal effect); conditions: purified GBA, blue fluorogenic substrate, 40 min
# Summary of the method: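 Normal human glucocerebrosidase (0.2 nM) with blue fluorogenic substrate (80 uM final) in citrate/phosphate pH 5.9 with 10mM sodium taurocholate, 0.01% tween-20; 40 min RT, NaOH/glycine stop; fluorescence Ex 365/Em 440; AC50 from a titration from 0.6 nM upwards.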
# [2] = AP1 Signaling Pathway (AID 357; active means well fitted curve in either direction with a large enough effect, not every such curve was filed as active;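 further: ME-180 reporter cells stimulated with EGF at its EC50 level; on the % scale 0 is the no-effect control and ±100 the full control effect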); conditions: ME-180 AP-1-bla reporter, EGF-induced, beta-lactamase ratio, 5 h; at 7.69 µM (top of the series) unless noted
# Summary of the method: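 AP-1-bla ME-180 cells, Opti-MEM + 0.5% dialyzed FBS, plated overnight 37 °C. Cpd titration + EC50 EGF, 5 h 37 °C. CCF4 2.5 h RT; ex 405, em 460/530 ratio → %activity, AC50.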
# [3] = NFAT Signaling Pathway (AID 444; active means well fitted curve in either direction with a large enough effect, not every such curve was filed as active;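 further: carbachol stimulus at about its EC50 of 1 µM final; on the % scale 0 is the no-effect control and ±100 the full control effect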); conditions: Jurkat NFAT-bla M1, carbachol, beta-lactamase ratio, 5 h; at 7.69 µM (top of the series) unless noted
# Summary of the method: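 Read-out: CCF4 FRET ratio (460 nm/530 nm) after 1 h RT dye loading, used for %activity and AC50 from titration series. Cells: Jurkat NFAT-β-lactamase/M1 line, treated with compound plus 1 uM carbachol for 5 h, 37 °C.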
# [4] = Stat Signaling Pathway (AID 446; active means well fitted curve in either direction with a large enough effect, not every such curve was filed as active;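 further: ME-180 cervical cancer cells given 40 pM IL-6 alongside compound; SIE-controlled beta-lactamase reporter measured as 460/530 nm FRET emission ratio; on the % scale 0 is the no-effect control and ±100 the full control effect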); conditions: ME-180 (cervical carcinoma) SIE beta-lactamase reporter, IL-6 stimulated, 5 h; at 7.69 µM (top of the series) unless noted
# Summary of the method: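 FRET read-out (405 nm excitation, 460/530 nm emission) of a beta-lactamase reporter under a STAT-inducible element in ME-180 cervical carcinoma cells. Cells with compound receive 40 pM IL-6 for 5 h. Values are normalised to AC90 stimulation and AC90 JAK-inhibitor controls.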
# [5] = target: Glucocorticoid receptor (Homo sapiens) (UniProt P04150); assay: GR-GFP Redistribution (AID 450;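 active means compounds whose dose series gives a full or clear partial fitted curve of increased nuclear translocation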; further: potency means the concentration at half of the fitted maximal effect); conditions: U2OS GR-GFP nuclear translocation, laser cytometry, 2 h
# [6] = target: Glucocorticoid receptor (Homo sapiens) (UniProt P04150); assay: GR-EFC Redistribution (AID 451; calls by dose curve; further: potency means the concentration at half of the fitted maximal effect); conditions: CHO-K1 GR-EFC translocation, beta-gal luminescence, 2 h
# Summary of the method: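 Translocation of GR-ED fusion to nuclear EA restores b-gal, read by luminescence after 1 h room-temperature detection. Engineered CHO-K1 biosensor cells, 1,000/well, exposed 2 h at 37 C to titrations up to 46 uM final.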
# [7] = target: 3',5'-cyclic-AMP phosphodiesterase 4B (Homo sapiens) (UniProt Q07343); assay: qHTS Assay for Inhibitors of PDE-IV (AID 607; active means well fitted activation curve with a large enough effect in the main read-out, with a control signal flat, not every such curve was filed as active; further: % of control where 0% means no effect)
# Summary of the method: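 Cell-based read-out of cAMP via a modified cyclic nucleotide-gated channel and membrane potential dye (535/590 nm) in HEK293 cells expressing PDE4 endogenously. Compounds tested up to 22.9 uM final; 100 uM RO 20-1724 reference.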
# [8] = qHTS Assay for Lipid Storage Modulators (AID 1519; calls by dose curve); conditions: Drosophila S3 cells, BODIPY lipid droplet/cell ratio, laser cytometry, cells loaded with oleic acid; for activity change, negative = inhibition: at 57.5 µM (top of the series)
# Summary of the method: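 Cells seeded at 5,000 per well were treated with compounds over a concentration series and loaded with oleic acid (400 uM, as added). Lipid droplet fluorescence (488 nm excitation, 500-530 nm channel) was read by laser-scanning cytometry and normalized to 20 uM Triacsin C.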
# [9] = target: Dual specificity protein kinase CLK4 (Homo sapiens) (UniProt Q9HAZ1); assay: qHTS Assay for Inhibitors of CDC-like Kinase 4 (ADP-Glo Assay) (AID 1771); further: nearly all actives have a fitted effect of over 70% in size; further: potency means the concentration at half of the fitted maximal effect
# Summary of the method: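 ADP production was read by ADP-Glo luminescence after residual ATP depletion, following 1 h room-temperature reaction of 25 nM Clk4, 1 uM ATP and 100 uM RS peptide with MgCl2, EGTA, DTT and Triton X-100.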
# [10] = target: Ubiquitin carboxyl-terminal hydrolase 1 (Homo sapiens) (UniProt O94782); assay: Inhibitors of USP1/UAF1: Pilot qHTS (AID 504865);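 further: rhodamine fluorescence freed from ubiquitin-rhodamine substrate followed over time; top concentration of the series differs between compounds; on the % scale 0 is the no-effect control and ±100 the full control effect; nearly all actives have a fitted effect of over 35% in size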
# Summary of the method: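 1nM USP1/UAF1 + cpd, 15 min RT; start w/ Ub-Rho 150nM final; kinetic FL 480/540 nm, 6 reads q60 s. Buffer 50mM HEPES pH 7.8, 0.5mM EDTA, 1mM TCEP, 0.01% Tween-20, 0.1 mg/ml BSA.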
# [11] = Confirmation and Secondary Assay for Modulators of Hemoglobin Beta Chain Splicing at IVS2 654 locus (AID 910);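 further: HeLa cells stably carrying EGFP split by mutant beta-globin IVS2-654 intron; per-well total GFP intensity by laser scanning cytometry after 2-day treatment; % of control where 0% means no effect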
# Summary of the method: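 Readout: per-well total peak green fluorescence (488 nm ex, 500–520 nm em) from objects 5–250 µm, reflecting correct splicing of an EGFP-654 reporter. Compounds were applied for 2 days at 37 °C to overnight-plated HeLa EGFP-654 cells; controls were DMSO and 500 nM IVS2-654 PNA.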
# [12] = Confirmation and Secondary Assay for Modulators of Hemoglobin Beta Chain Splicing at IVS2 705 locus (AID 930);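 further: HeLa cells stably expressing the EGFP-705 splicing reporter; % of control where 0% means no effect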
# Summary of the method: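 Restored EGFP fluorescence after 2-day compound exposure reports splicing correction in IVS2-705 EGFP reporter HeLa cells; positive control was 500 nM splice-blocking PNA oligo. Signal measured as well total peak GFP intensity (488 nm excitation).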
# [13] = target: Cytochrome P450 3A4 (Homo sapiens) (UniProt P08684); assay: qHTS Assay for Activators of Cytochrome P450 3A4 (AID 885); further: nearly all actives have a fitted effect of over 65% in size
# Summary of the method: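 Luminescent readout of luciferin formed from 25 uM Luciferin-PPXE (KM level) by 20 nM CYP3A4 in 200 mM KPO4, with 60 min NADPH-driven reaction at room temperature after 10 min compound exposure. Ketoconazole (57 uM) defined 100% inhibition.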
# [14] = target: Cytochrome P450 1A2 (Homo sapiens) (UniProt P05177); assay: p450-cyp1a2 (AID 410; calls by dose curve; further: potency means the concentration at half of the fitted maximal effect)
# Summary of the method: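 Luminescent demethylation readout: Luciferin-ME (100uM, equal to Km) turned over by 20nM CYP1A2 for 60 min at room temperature after NADPH regeneration addition, following 10 min compound preincubation. Normalization used 57 uM furafylline as full inhibition.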
# [15] = target: Mitogen-activated protein kinase 10 (Mus musculus) (UniProt Q61831); assay: JNK3 AlphaScreen Assay (AID 530; active means well fitted curve in either direction with a large enough effect, not every such curve was filed as active;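 further: kinase came from lysate of stimulated human HepG2 cells; signal reports phosphorylation of biotinylated GST-cJun 1-79 at Ser73 with 10 µM ATP; on the % scale 0 is the no-effect control and ±100 the full control effect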)
# Summary of the method: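 qHTS titrations with 15 min compound pre-incubation before adding ATP (10 uM final). Read-out: AlphaScreen of Ser73-phosphorylated biotin-GST-cJun using HepG2 lysate JNK3 activated by IL-1β and TNFα.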
# [16] = target: Dual specificity protein kinase CLK4 (Homo sapiens) (UniProt Q9HAZ1); assay: qHTS Assay for Inhibitors of CDC-like Kinase 4 (ADP-FP Assay) (AID 1795);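 further: recombinant human CLK4 phosphorylating RS repeat peptide at 1 µM ATP; on the % scale 0 is the no-effect control and ±100 the full control effect; nearly all actives have a fitted effect of over 60% in size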
# Summary of the method: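 FP readout: Orange Transcreener ADP2 tracer (4 nM) plus ADP antibody, read after 30 min at room temperature. Kinase step: 6.25 nM Clk4, 100 uM RS peptide, 1 uM ATP, pH 7.5, 1 h.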
# [17] = target: Cytochrome P450 3A4 (Homo sapiens) (UniProt P08684); assay: qHTS Assay for Inhibitors and Substrates of Cytochrome P450 3A4 (AID 884); further: nearly all actives have a fitted effect of over 50% in size; further: potency means the concentration at half of the fitted maximal effect
# Summary of the method: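 Luminescent readout of luciferin produced by CYP3A4 (20 nM) dealkylation of Luciferin-PPXE, 25 uM (its KM). NADPH-driven reaction ran 60 min at RT after 10 min compound preincubation; data scaled to 57 uM ketoconazole as 100% inhibition.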
# [18] = target: Cytochrome P450 2C19 (Homo sapiens) (UniProt P33261); assay: qHTS Assay for Inhibitors and Substrates of Cytochrome P450 2C19 (AID 899); further: potency means the concentration at half of the fitted maximal effect; nearly all actives have a fitted effect of over 60% in size
# Summary of the method: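 5nM enzyme + 10uM Luciferin-H EGE (=KM), 50mM KPO4; cpd pin-transferred, 10 min 37C; NADPH regen, 60 min 37C; stopped w/ luciferin detection reagent, 20 min; luminescence. Normalized to 57uM ketoconazole (AC100).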
# [19] = measured here: cell count channel max response
# [20] = measured here: lipid channel max response
# Chain of Ubiquitin carboxyl-terminal hydrolase 1 (Homo sapiens) (O94782 whole entry, looked up): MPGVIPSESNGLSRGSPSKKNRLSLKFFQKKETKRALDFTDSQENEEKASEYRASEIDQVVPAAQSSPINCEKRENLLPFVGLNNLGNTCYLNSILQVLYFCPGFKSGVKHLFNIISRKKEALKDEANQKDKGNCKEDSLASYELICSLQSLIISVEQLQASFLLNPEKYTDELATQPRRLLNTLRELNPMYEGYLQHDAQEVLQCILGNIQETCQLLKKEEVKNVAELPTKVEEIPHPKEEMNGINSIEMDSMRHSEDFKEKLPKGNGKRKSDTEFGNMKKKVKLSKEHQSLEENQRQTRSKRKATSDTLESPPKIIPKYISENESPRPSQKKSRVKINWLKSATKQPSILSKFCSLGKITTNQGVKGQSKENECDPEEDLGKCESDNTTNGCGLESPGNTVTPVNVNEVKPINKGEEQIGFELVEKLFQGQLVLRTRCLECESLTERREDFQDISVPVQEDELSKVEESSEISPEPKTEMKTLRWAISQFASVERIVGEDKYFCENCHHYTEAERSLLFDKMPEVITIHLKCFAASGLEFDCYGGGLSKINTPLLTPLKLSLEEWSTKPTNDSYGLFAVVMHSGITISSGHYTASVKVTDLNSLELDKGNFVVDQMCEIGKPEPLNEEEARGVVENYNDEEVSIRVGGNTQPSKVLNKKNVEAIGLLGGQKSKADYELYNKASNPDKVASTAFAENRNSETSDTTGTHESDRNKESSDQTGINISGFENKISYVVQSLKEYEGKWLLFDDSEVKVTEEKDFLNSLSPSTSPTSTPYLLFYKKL
# Chain of Glucocorticoid receptor (Homo sapiens) (P04150 whole entry, looked up, the tested form may be a part): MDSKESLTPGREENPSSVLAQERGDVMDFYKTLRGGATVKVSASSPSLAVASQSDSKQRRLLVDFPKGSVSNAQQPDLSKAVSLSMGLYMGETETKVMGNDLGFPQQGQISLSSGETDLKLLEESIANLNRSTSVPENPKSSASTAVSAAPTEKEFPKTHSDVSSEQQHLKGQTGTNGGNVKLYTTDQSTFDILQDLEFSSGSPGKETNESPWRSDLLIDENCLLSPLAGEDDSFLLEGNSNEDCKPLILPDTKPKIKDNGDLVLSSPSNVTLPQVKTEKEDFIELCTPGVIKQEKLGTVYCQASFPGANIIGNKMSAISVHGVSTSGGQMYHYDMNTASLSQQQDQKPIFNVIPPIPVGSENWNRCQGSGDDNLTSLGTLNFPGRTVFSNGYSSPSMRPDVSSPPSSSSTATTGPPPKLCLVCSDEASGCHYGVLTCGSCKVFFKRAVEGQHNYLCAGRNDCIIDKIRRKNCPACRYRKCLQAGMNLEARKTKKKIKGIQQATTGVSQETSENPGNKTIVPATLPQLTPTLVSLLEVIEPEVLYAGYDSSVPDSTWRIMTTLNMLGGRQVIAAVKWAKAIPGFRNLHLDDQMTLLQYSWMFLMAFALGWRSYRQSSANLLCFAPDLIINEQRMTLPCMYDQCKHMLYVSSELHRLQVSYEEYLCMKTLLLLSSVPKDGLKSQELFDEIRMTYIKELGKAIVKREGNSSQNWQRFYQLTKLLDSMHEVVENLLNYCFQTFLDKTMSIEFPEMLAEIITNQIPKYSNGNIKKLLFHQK
# Chain of Lysosomal acid glucosylceramidase (Homo sapiens) (P04062 whole entry, looked up): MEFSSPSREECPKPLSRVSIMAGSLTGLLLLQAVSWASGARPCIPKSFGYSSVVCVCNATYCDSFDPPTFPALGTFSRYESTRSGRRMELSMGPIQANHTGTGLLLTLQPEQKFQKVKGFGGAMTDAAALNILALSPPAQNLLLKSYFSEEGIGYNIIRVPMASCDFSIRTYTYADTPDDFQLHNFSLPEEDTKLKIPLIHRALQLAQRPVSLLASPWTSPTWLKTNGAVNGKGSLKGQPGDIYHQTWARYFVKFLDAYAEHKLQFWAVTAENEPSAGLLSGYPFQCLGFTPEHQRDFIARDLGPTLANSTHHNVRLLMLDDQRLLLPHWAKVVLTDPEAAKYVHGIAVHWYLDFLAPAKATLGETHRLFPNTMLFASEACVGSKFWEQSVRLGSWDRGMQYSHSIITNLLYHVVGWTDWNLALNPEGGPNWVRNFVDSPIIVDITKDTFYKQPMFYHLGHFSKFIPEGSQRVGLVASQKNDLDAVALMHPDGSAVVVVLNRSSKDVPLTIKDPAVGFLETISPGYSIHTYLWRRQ
# Chain of 3',5'-cyclic-AMP phosphodiesterase 4B (Homo sapiens) (Q07343 whole entry, looked up): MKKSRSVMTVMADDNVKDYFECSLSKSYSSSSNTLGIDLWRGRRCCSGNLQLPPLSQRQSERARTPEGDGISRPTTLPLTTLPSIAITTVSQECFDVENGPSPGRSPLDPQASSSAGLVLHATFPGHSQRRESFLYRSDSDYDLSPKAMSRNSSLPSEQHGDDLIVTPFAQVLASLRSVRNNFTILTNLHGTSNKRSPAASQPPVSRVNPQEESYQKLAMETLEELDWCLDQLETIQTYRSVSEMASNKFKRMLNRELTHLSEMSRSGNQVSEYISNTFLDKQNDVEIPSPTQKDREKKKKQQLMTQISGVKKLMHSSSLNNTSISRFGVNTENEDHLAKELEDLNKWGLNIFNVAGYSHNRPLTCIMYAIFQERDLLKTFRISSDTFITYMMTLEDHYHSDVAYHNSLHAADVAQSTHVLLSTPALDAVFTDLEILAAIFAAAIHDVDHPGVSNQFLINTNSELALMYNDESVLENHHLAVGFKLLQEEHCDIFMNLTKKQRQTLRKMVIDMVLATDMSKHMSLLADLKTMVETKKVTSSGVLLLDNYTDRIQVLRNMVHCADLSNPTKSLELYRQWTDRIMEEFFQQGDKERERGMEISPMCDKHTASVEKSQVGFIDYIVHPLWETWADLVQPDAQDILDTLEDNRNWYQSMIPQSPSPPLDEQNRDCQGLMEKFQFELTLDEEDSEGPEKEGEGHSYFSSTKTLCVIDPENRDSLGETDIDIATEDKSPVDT
# Chain of Dual specificity protein kinase CLK4 (Homo sapiens) (Q9HAZ1 whole entry, looked up): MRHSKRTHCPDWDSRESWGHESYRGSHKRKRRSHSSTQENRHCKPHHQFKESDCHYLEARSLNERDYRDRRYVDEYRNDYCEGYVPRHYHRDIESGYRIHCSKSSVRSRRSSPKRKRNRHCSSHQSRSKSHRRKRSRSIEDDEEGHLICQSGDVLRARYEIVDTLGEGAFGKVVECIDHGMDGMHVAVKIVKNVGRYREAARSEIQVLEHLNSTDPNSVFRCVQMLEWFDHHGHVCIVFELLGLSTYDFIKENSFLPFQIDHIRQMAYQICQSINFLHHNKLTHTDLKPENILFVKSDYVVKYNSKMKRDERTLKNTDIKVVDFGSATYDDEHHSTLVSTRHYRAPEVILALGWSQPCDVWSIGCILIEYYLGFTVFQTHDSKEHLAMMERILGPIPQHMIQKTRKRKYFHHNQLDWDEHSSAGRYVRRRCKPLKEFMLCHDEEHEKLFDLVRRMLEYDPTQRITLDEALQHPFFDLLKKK
# Chain of Cytochrome P450 3A4 (Homo sapiens) (P08684 whole entry, looked up): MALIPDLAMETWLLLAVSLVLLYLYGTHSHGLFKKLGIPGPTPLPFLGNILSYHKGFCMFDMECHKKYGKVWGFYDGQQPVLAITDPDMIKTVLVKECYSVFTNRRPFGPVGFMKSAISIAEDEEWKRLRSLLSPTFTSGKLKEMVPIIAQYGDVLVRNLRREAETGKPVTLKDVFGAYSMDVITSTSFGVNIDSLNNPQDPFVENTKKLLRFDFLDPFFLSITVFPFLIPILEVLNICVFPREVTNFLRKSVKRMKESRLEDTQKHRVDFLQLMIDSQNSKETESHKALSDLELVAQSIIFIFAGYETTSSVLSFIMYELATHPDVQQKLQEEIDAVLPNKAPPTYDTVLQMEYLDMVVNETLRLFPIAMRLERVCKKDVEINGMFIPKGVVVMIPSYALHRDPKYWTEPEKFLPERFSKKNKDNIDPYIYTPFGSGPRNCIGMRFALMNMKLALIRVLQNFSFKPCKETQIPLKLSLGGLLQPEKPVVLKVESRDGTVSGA
# Chain of Cytochrome P450 1A2 (Homo sapiens) (P05177 whole entry, looked up): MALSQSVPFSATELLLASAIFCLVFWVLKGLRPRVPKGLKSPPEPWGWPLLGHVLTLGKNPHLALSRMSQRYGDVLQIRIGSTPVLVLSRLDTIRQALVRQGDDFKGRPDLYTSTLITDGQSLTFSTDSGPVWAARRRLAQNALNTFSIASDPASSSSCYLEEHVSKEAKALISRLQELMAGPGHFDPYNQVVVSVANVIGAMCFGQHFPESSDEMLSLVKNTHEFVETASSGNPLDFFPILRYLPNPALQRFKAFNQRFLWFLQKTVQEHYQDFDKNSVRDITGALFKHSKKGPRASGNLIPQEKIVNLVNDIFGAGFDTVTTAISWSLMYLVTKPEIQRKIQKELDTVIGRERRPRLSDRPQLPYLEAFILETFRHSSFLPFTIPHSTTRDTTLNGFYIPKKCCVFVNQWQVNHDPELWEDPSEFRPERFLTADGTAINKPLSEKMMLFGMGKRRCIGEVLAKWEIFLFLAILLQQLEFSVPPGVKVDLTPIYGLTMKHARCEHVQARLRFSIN
# Chain of Cytochrome P450 2C19 (Homo sapiens) (P33261 whole entry, looked up): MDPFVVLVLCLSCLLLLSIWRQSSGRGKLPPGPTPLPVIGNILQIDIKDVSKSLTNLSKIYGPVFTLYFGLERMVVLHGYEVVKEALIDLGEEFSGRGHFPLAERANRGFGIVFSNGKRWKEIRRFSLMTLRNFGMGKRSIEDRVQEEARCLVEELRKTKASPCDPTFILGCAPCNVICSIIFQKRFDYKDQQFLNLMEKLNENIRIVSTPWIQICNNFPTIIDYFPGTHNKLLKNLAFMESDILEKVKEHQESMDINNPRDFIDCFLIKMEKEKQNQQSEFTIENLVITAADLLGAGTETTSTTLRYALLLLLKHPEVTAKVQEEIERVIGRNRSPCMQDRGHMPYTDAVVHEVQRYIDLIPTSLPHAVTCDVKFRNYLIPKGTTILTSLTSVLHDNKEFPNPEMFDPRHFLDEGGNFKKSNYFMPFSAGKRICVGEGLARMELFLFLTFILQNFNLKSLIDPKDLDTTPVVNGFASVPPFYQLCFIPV
structure (smiles),measurement,setting,value
COc1cccc(Cn2c(=O)c(C)nc3cnc(N(C)C)nc32)c1,Potency,[1],> 11.4 µM (inactive)
same,"activity change, negative = inhibition",[2],-23% (inactive)
same,"activity change, negative = inhibition",[3],1.59% (inactive)
same,"activity, negative = inhibition",[4],-11.2% (inactive)
same,Potency,[5],> 9.22 µM (inactive)
same,Potency,[6],> 46 µM (inactive)
same,Potency,[7],inactive
same,"activity change, negative = inhibition",[8],-5.5% (inactive)
same,max response,[8]; [19],19.8%
same,max response,[8]; [20],12.4%
same,Potency,[9],inactive
same,Potency,[10],inactive
CC1(C)SC2C(NC(=O)Cc3ccccc3)C(=O)N2C1C(=O)O (stereo unspecified),Potency,[11],inactive
same,outcome,[12],inactive
same,"activity change, negative = inhibition",[8],5.55% (inactive)
same,max response,[8]; [19],11.4%
same,max response,[8]; [20],23.9%
same,Potency,[10],inactive
COc1cc2c(cc1OC)C1Cc3ccc(OC)c(OC)c3CN1CC2 (stereo unspecified),Potency,[13],inactive
same,Potency,[11],inactive
same,outcome,[12],inactive
same,"activity change, negative = inhibition",[8],8.32% (inactive)
same,max response,[8]; [19],12.8%
same,max response,[8]; [20],22.2%
COc1ncc2nc(-c3cccs3)c(=O)n(C)c2n1,Potency,[1],> 11.4 µM (inactive)
same,Potency,[14],2 µM (active)
same,"activity change, negative = inhibition",[3],8.87% (inactive)
same,"activity, negative = inhibition",[4],20.2% (inactive)
same,Potency,[5],> 46 µM (inactive)
same,Potency,[6],> 46 µM (inactive)
same,Potency,[15],inactive
same,Potency,[7],inactive
same,Potency,[13],inactive
same,"activity change, negative = inhibition",[8],6% (inactive)
same,max response,[8]; [19],19.4%
same,max response,[8]; [20],24.1%
same,Potency,[16],inactive
same,Potency,[10],inactive
O=c1cc(-c2ccc(O)cc2)oc2cc(O[C@H]3OC(CO)C(O)C(O)C3O)cc(O)c12 (stereo partly specified),Potency,[17],inactive
same,outcome,[12],inactive
same,"activity change, negative = inhibition",[8],6.29% (inactive)
same,max response,[8]; [19],-4.63%
same,max response,[8]; [20],3.59%
C=C(NC(=O)C(=C)NC(=O)c1csc(C2=NC3c4csc(n4)C4NC(=O)c5csc(n5)C(C(C)(O)C(C)O)NC(=O)C5CSC(=N5)C(=CC)NC(=O)C(C(C)O)NC(=O)c5csc(n5)C3(CC2)NC(=O)C(C)NC(=O)C(=C)NC(=O)C(C)NC(=O)C(C(C)CC)NC2C=Cc3c(C(C)O)cc(nc3C2O)C(=O)OC4C)n1)C(N)=O (stereo unspecified),Potency,[17],inactive
same,Potency,[11],inactive
same,outcome,[12],inactive
same,"activity change, negative = inhibition",[8],-19.2% (inactive)
same,max response,[8]; [19],27.8%
same,max response,[8]; [20],5.44%
FC(F)(F)c1ccccc1-c1ccc2ncnc(NCc3cccs3)c2c1,Potency,[1],> 11.4 µM (inactive)
same,"activity change, negative = inhibition",[2],13.7% (inactive)
same,Potency,[14],7.94 µM (active)
same,"activity, negative = inhibition",[4],-16.1% (inactive)
same,Potency,[5],> 46 µM (inactive)
same,Potency,[15],inactive
same,Potency,[17],5.01 µM (active)
same,Potency,[13],inactive
same,Potency,[18],3.16 µM (active)
same,"activity change, negative = inhibition",[8],-3.1% (inactive)
same,max response,[8]; [19],9.21%
same,max response,[8]; [20],5.18%
same,Potency,[16],inactive
same,Potency,[10],inactive
Cc1noc(C)c1-c1nc(NC2CCNCC2)c2ccccc2n1,"activity change, negative = inhibition",[2],34.4% (inactive)
same,Potency,[14],5.01 µM (active)
same,"activity change, negative = inhibition",[3],26.2% (inactive)
same,"activity, negative = inhibition",[4],6.06% (inactive)
same,Potency,[5],> 46 µM (inactive)
same,Potency,[6],> 46 µM (inactive)
same,Potency,[15],inactive
same,Potency,[7],inactive
same,"activity change, negative = inhibition",[8],4.9% (inactive)
same,max response,[8]; [19],11.4%
same,max response,[8]; [20],12.7%
same,Potency,[9],28.2 µM (active)
C#C[C@]1(O)CCC2C3CCC4=C(CCC(=O)C4)C3CC[C@@]21C (stereo partly specified),Potency,[11],inactive
same,outcome,[12],inactive
same,"activity change, negative = inhibition",[8],7.93% (inactive)
same,max response,[8]; [19],-6.89%
same,max response,[8]; [20],3.32%
same,Potency,[10],inactive
